Hit rate of the full screen: of about 2,100 compounds, about 210 (10%) were called active. Another 53% or so got no clear call; they are omitted. The call rests on the fitted dose curve; in most records, active means well fitted inhibition curve with a large enough effect; inconclusive means small, poorly fitted or top-dose-only effect, or effect the other way; inactive means no such curve, though single readings can be large or run the other way. Some of the results follow. A call without a number means that no potency is given here.
Potency means the concentration at half of the fitted maximal effect.

The test is described as follows: IN Cell qHTS Assay for Inhibitors of the mTORC1 Signaling Pathway in MEF (Tsc2-/-, p53-/-) Cells: Sytravon. Further: nearly all actives have a fitted effect of over 60% in size. The note with it: phospho-rpS6 immunofluorescence, 24 h; series mostly up to 38.3 µM. The gist of the method:
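Immunofluorescence of rpS6 phosphorylation (Ser235/236) in mouse embryonic fibroblasts lacking Tsc2 and p53, after 24 h compound exposure; Hoechst-normalized signal imaged, each well scored as % active cells relative to rapamycin (7.5 nM) and DMSO controls.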
On the technique in general: Quantitative high-throughput screening tests each substance at several concentrations.
Turning to `CCOc1ccccc1C(=O)N(Cc1ccco1)Cc1ccccc1F`, the Potency entry is “inactive”.

As for `Cc1cc(C)c(NC(=O)c2sc3nc(C)cc(C)c3c2NC(=O)c2ccccc2)c(C)c1`, the Potency entry is “inactive”. The value for `COc1cc(C2CC(=O)c3c([nH]c(C(=O)OC4CCCCC4)c3C)C2)cc(OC)c1OC` (stereo unspecified) was “inactive”; that for `COc1ccc(OC)c(NC(=O)c2c(NCc3ccc(OC)c(OC)c3)sc3c2CCC(C)C3)c1` (stereo unspecified) was “inactive”. Under `Cc1ccc(Cl)cc1NC(=O)CCn1cnc2ccccc2c1=O` stands “inactive”; under `O=C(Nc1nnc(-c2cc(Cl)ccc2Cl)o1)c1ccc2c(c1)OCCO2`, “inactive”; under `CCS(=O)(=O)c1ncc(Cl)c(C(=O)N2CCN(c3cccc(Cl)c3)CC2)n1`, 2610 nM (active).

As for `O=C(Nc1ccc(F)cc1F)N1CCN(c2ccc(Cl)c(Cl)c2)CC1`, the Potency result is “inactive”.

Turning to `Cc1ccc(NC(=O)c2cc(S(=O)(=O)NCCC3=CCCCC3)ccc2F)cc1C`, the Potency entry is “inactive”. Under `Cc1cccc(NC(=O)CSc2nc3ccccc3c3nc(CCn4cncc4C)nn23)c1` stands “inactive”; under `COCCCNC(=O)c1sc2nc(C)c(C(=O)Nc3ccc(C)cc3C)c(-c3ccc(Cl)cc3)c2c1N`, “inactive”. Under `Cc1cc(C)c(NC(=O)c2cc(S(=O)(=O)NCCC3=CCCCC3)ccc2F)c(C)c1` stands “inactive”. The value for `CCCS(=O)(=O)N1CC(=O)N(c2ccccc2F)C(C)(C(=O)NC2CCCCCC2)C1` (stereo unspecified) was “inactive”; that for `COc1ccc(S(=O)(=O)Nc2ccc3oc4c(c3c2)CCCC4)cc1` was “inactive”.

Regarding `COc1ccc(C(=O)NC(c2ccccc2Cl)c2cc(Cl)c3cccnc3c2O)cc1` (stereo unspecified), the Potency entry is “inactive”. Under `CC(C)Oc1cccc(C2CC(=O)Nc3cc4c(cc32)OCO4)c1` (stereo unspecified) stands “inactive”; under `N#Cc1ccccc1S(=O)(=O)N1CCC(Oc2ccc(-n3cnnn3)cc2)CC1`, “inactive”.

On to `O=S(=O)(c1ccccc1)n1nc(-c2ccc(Cl)cc2)nc1NCc1ccc(F)cc1`, for which the Potency result is “inactive”. For `CC(=O)N1CCc2cc(CNS(=O)(=O)c3cccs3)ccc21`, the Potency result was “inactive”. As for `CCCS(=O)(=O)c1ncc(Cl)c(C(=O)Nc2c(C(=O)Nc3ccccc3)oc3ccccc23)n1`, the Potency is 2070 nM (active).

Consider `CNS(=O)(=O)c1cn(CC(=O)N2CCN(c3cccc(Cl)c3)CC2)cc1S(=O)(=O)NC`, for which the Potency result is “inactive”. Turning to `COc1cc(C(=O)n2nc(C)c(Sc3ccc(Cl)cc3)c2C)cc(OC)c1OC`, the Potency is 11700 nM (active).

`COCCn1c(=O)[nH]c2cc(C(=O)N3CCN(c4ccc(Cl)cc4)CC3)ccc2c1=O`: the Potency entry was “inactive”. Under `CCOc1ccc(OCC)c(NC(=O)Cn2nc(CC)n3c(cc4sccc43)c2=O)c1` stands “inactive”; under `CCCN(C(=O)Cn1ncc2c([nH]c3ccc(C)cc32)c1=O)c1ccccc1C`, “inactive”. The value for `Cc1ccc(C(=O)n2nc(C)c(S(=O)(=O)N3CCCCCC3)c2C)cc1` was “inactive”; that for `Cc1ccccc1-c1nc(SCC(=O)N(C)c2ccccc2)c2c(=O)n(C)c(=O)n(C)c2n1` was “inactive”; that for `CCCCCn1c(=N)n(CC(O)COc2cccc(C)c2)c2ccccc21` (stereo unspecified) was 2610 nM (active).

With `CCc1c(C)nc2nc(-c3ccccc3)nn2c1NCc1ccc(C)cc1`, the Potency result was “inactive”. Under `CCOc1ccc(Nc2nc(N)c(C(=O)c3ccccc3Cl)s2)cc1` stands “inactive”; under `O=c1c2ccccc2n(Cc2cccc(F)c2)c(=O)n1Cc1ccccc1Cl`, “inactive”; under `CCn1cc2nc(SCC(=O)Nc3cccc(Cl)c3C)n(Cc3ccc(Cl)cc3)c(=O)c2n1`, “inactive”.

In the case of `CCS(=O)(=O)c1ncc(Cl)c(C(=O)N2CCN(c3ccc(OC)cc3)CC2)n1`, the Potency was 4650 nM (active). Under `COc1ccc(C)cc1NC(=O)C(NS(=O)(=O)c1cccs1)c1ccccc1` (stereo unspecified) stands “inactive”; under `CCC1CCCCN1CCCNC(=O)c1c(C)oc2ncn(CC(C)C)c(=O)c12` (stereo unspecified), “inactive”; under `CS(=O)(=O)c1ncc(Cl)c(C(=O)N2CCN(c3cccc(Cl)c3)CC2)n1`, 521 nM (active). Under `COc1cccc(-c2cc(C(=O)Nc3ccn(Cc4ccc(C)cc4)n3)no2)c1` stands “inactive”; under `COc1ccc(CNC(=O)CCCN2C(=O)CSc3c2c(C)nn3-c2ccccc2)cc1`, “inactive”; under `Cc1ccc(/C=C(\C#N)C(=O)Nc2ccc(Br)cc2)o1`, “inactive”. `Cc1ccc(Cl)cc1N1CCN(C(=O)c2ccc3c(c2)N(Cc2ccc(F)cc2)CCS3)CC1`: the Potency result was “inactive”.

On to `COc1ccccc1CN1COc2ccc3c(oc(=O)c4ccccc43)c2C1`, for which the Potency entry is “inactive”.

Take `O=C(Cn1cc(SCc2ccc(F)cc2)c2ccccc21)N1CCCCCC1`: the Potency entry is “inactive”.

Consider `CCOc1ccc(-c2cc(C(=O)N3CCN(c4cccc(C(F)(F)F)c4)CC3)c3ccccc3n2)cc1`, for which the Potency entry was “inactive”. The value for `COc1ccc(NC(=O)c2c(NCc3ccc(C)o3)sc3c2CCCCC3)c(OC)c1` was “inactive”. The value for `Cc1ccc(NC(=O)Cn2c(=O)c(CNc3ccccc3)cc3cc4c(cc32)OCCO4)cc1` was “inactive”; that for `CC(=O)c1cccc(NC(c2ccc(F)cc2)c2nnc(-c3ccccc3)o2)c1` (stereo unspecified) was “inactive”; that for `CCN(CC)CCn1c(=N)n(CC(O)COc2ccccc2C)c2ccccc21` (stereo unspecified) was 5850 nM (active).

Consider `CN1CCc2c(sc(NC(=O)CSc3ccccc3)c2-c2nc3ccccc3s2)C1`, for which the Potency entry is “inactive”. Under `Cc1cccc(-n2nnnc2S(C)(=O)=O)c1` stands 1470 nM (active).

For the compound `Fc1ccc(C(NCCc2ccccc2)c2nnc(-c3ccccc3Cl)o2)cc1` (stereo unspecified), the Potency result is “inactive”. Under `COc1ccc(N2CCN(CC(O)COc3ccc(C)c(C)c3)CC2)cc1` (stereo unspecified) stands “inactive”; under `Nc1cc(=O)nc(SCC(=O)Nc2ccc(F)cc2)n1-c1ccc(Cl)cc1`, “inactive”.

In the case of `COc1ccc(Cn2ccc3nc(C)c(C(=O)N4CCN(c5ccc(OC)cc5)CC4)cc3c2=O)cc1`, the Potency result was “inactive”. As to `CCCCn1c(=N)n(CCOc2ccccc2OC)c2ccccc21`, the Potency is 6560 nM (active). The value for `Cc1oc2ccc(O)c(CN(C)Cc3ccccc3)c2c1C(=O)Nc1ccccc1` was “inactive”; that for `CCc1ccc(S(=O)(=O)c2nnn(-c3cccc(C)c3)c2N)cc1` was “inactive”. Under `O=C(C1CCC(CNS(=O)(=O)c2ccc(Br)s2)CC1)N1CCN(c2ccccc2)CC1` (stereo unspecified) stands “inactive”. The value for `COc1ccc(NC2=C(c3ccc(C(F)(F)F)cc3)C(=O)c3ccccc32)cc1` was “inactive”.

For `Cc1ccc(NS(=O)(=O)c2cc(-c3cnc(C4CC4)o3)ccc2C)cc1Cl`, the Potency entry is “inactive”. On to `Fc1ccc(C2=NC(c3cccc(C(F)(F)F)c3)=Nc3ccccc3N2)cc1`, for which the Potency entry is “inactive”.

Consider `Cc1sc2ncn(CC(=O)N3CCN(c4ccc(Cl)cc4)CC3)c(=O)c2c1S(=O)(=O)N1CCN(c2ncccn2)CC1`, for which the Potency entry was “inactive”.

Consider `Cc1ccccc1OCC(O)Cn1c(=N)n(CCN2CCCCC2)c2ccccc21` (stereo unspecified), for which the Potency was 5850 nM (active).

Consider `CCN(CC)CCNC(=O)c1ccc(-n2c(-c3ccccc3)cc3c2CCCC3)cc1`, for which the Potency entry is “inactive”. Under `CCOc1ccc(OCC)c(NC(=O)C(NS(=O)(=O)c2cccs2)c2ccccc2)c1` (stereo unspecified) stands “inactive”; under `CCN(c1ccccc1)S(=O)(=O)c1ccc(NC(=O)c2nc(S(C)(=O)=O)ncc2Cl)cc1`, 2070 nM (active); under `COc1ccc(C)cc1NC(=O)c1oc2ccc(S(=O)(=O)N3CCC4(CC3)OCCO4)cc2c1C`, “inactive”. Under `Cc1ccc(Cl)cc1-n1ncc2c(NC3CCCCCC3)ncnc21` stands “inactive”; under `N=c1n(CCN2CCCCC2)c2ccccc2n1CC(O)COc1ccc(Cl)cc1Cl` (stereo unspecified), 2610 nM (active).

Take `COc1ccc(N2CCN(C(=O)CSCc3ccc(C)cc3)CC2)cc1`: the Potency entry is “inactive”. For `CCn1c(=N)n(CCOc2ccc(Br)cc2)c2ccccc21`, the Potency was 6560 nM (active). The value for `COc1ccc(Cn2c(C(=O)O)c(CNCCc3ccco3)c3ccc(OC)cc32)cc1` was “inactive”; that for `COc1ccccc1N1CCN(C(=O)c2ccc3c(c2)CCN3S(=O)(=O)c2ccccc2)CC1` was “inactive”. Under `CCOc1ccc(C2=C(C(C)=O)Sc3nnc(C)n3N2C(C)=O)cc1` stands “inactive”. On to `Nc1c(C(=O)Nc2ccccc2F)sc2nc3c(cc12)CCCCCC3`, for which the Potency entry is “inactive”.

In the case of `Cc1ccccc1OCCn1c(=N)n(C(C)C)c2ccccc21`, the Potency is 9270 nM (active).

`CC(C)c1ccc(NC(=O)c2cc(S(=O)(=O)NCCC3=CCCCC3)ccc2F)cc1`: the Potency result is “inactive”.

On to `Cc1cc(C)cc(-n2c(SCC(N)=O)nc3c([nH]c4ccccc43)c2=O)c1`, for which the Potency result was “inactive”. The value for `COc1ccc(OC2CCN(S(=O)(=O)c3ccc(OC)cc3)CC2)cc1` was “inactive”; that for `CCC1CCCCN1C(=O)CSc1n[nH]c(-c2ccccc2)n1` (stereo unspecified) was “inactive”.

Turning to `COc1ccccc1N1CCN(C(=O)CSc2nc3ccccc3nc2Cc2ccc(C)cc2)CC1`, the Potency result was “inactive”. In the case of `CC(C)(C)C1CCc2c(sc(NC(=O)c3cccc(Cl)c3)c2C(N)=O)C1` (stereo unspecified), the Potency is 7360 nM (active).

Consider `COc1cc(C(=O)N2CCc3c([nH]c4ccccc34)C2c2ccc(C)cc2)cc(OC)c1OC` (stereo unspecified), for which the Potency entry is “inactive”. The value for `O=S(=O)(c1ccc(Cl)cc1)c1nc(-c2ccco2)oc1SCc1ccccc1F` was “inactive”; that for `Cc1ccc(CN2C(=O)C(O)(c3c(C)[nH]c4ccccc34)c3ccccc32)cc1` (stereo unspecified) was “inactive”. In the case of `O=C(NCCc1ccccc1Cl)c1ccc2c(=O)n(-c3ccccc3)c(=O)[nH]c2c1`, the Potency result is “inactive”. Under `Cc1ccccc1C(=O)N1CCC(c2nc3ccccc3s2)CC1` stands “inactive”; under `Oc1cccc(Nc2nc(-c3ccccc3)nc3ccccc23)c1`, “inactive”; under `COc1cccc(-c2nnc3sc(CN4CCCCC4)cn23)c1`, 14700 nM (active). The value for `CCNC(=O)c1c(NC(=O)c2nc(S(=O)(=O)CC)ncc2Cl)sc2c1CCCC2` was 2070 nM (active); that for `CCS(=O)(=O)c1ncc(Cl)c(C(=O)Nc2ccccc2)n1` was 2610 nM (active).

For `CN(c1ccccc1)S(=O)(=O)c1ccc(NC(=O)c2nc(S(C)(=O)=O)ncc2Cl)cc1`, the Potency was 736 nM (active). The value for `CCS(=O)(=O)c1ncc(Cl)c(C(=O)Nc2ccc(S(=O)(=O)N(C)c3ccccc3)cc2)n1` was 927 nM (active); that for `O=C(Nc1cc(Cl)cc(Cl)c1)c1cc(S(=O)(=O)NC2CCCC2)ccc1F` was “inactive”; that for `CCN(CC)CCn1c(=N)n(CCOc2ccccc2Cl)c2ccccc21` was 3690 nM (active). Under `Cc1ccc(C)c(CN2CCC(CNC(=O)c3cc4ccc5cccnc5c4[nH]3)CC2)c1` stands “inactive”; under `CN(C)CCNC(=O)c1ccc(-n2c(-c3ccccc3)cc3c2CCCCC3)cc1`, “inactive”.

For the origin of these results see PubChem BioAssay AID504465 (National Center for Advancing Translational Sciences (NCATS), 2011).
